# Shiga inhibitor: A qHTS for Small Molecule Inhibitors of Shiga Toxin; inhibition, % at 38.7 µM; 290,000 compounds, 9.2% hits; AID 2315, 2010; Vero cells, Shiga toxin protein synthesis inhibition reporter; in the data active = inhibition mostly above about 28%, no sharp cut-off; inactive = mostly below about 43%; also: 0% is about no effect
# CHX counter: Cycloheximide Counterscreen for Small Molecule Inhibitors of Shiga Toxin | cell reporter, cycloheximide protein synthesis inhibition counterscreen | max response, % | 300,000 compounds, 12% hits | AID 2314, 2010; in the data active = max response mostly above about 13%, no sharp cut-off; inactive = mostly below about 14%; also: read at 38.3 µM for the half of the compounds with a filed dose; 0% is about no effect
# Pf growth 96h: Primary qHTS for delayed death inhibitors of the malarial parasite plastid, 96 hour incubation | P. falciparum luciferase reporter growth, 96 h | 320,000 compounds, 6.9% hits | Potency, µM (titrated, usually from 28.7 µM), inactives show top-dose activity change, negative = inhibition, usual class: inhibitors; also: potency is read from the fitted curve at half-maximal effect; % is scaled to controls: 0 for no effect and ±100 for the full control effect
#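 Infected RBCs, 2% Hct / 0.05% parasitemia final; luciferase-reporter P. falciparum; cpd 96 h, 37 C, 5% CO2; luciferase detection reagent; luminescence.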
# HCMV inh: qHTS Assay for inhibitors of the human cytomegalovirus (HCMV) | HFF cells, HCMV-luciferase reporter, 72 h; stronger effect = lower value | activity change, negative = inhibition, % at 57.5 µM | 410,000 compounds, 4.5% hits; in the data active = activity change below about -60%; inconclusive = no clear call, values can overlap the other calls; inactive = above about -39%; also: % is scaled to controls: 0 for no effect and ±100 for the full control effect
#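 Two compound doses tested in HFFs infected with HCMV-luciferase, MOI 1 PFU/cell, 72 h at 37C. Lysate luminescence read with OneGlo; data normalized against buffer-only and 10uM Salinomycin inhibitor controls.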
# Pf growth 48h: Primary qHTS for delayed death inhibitors of the malarial parasite plastid, 48 hour incubation; P. falciparum luciferase growth in erythrocytes, 48 h; Potency, µM (series often up to 28.7 µM), inactives show top-dose activity change, negative = inhibition, hits mostly inhibitors; 310,000 compounds, 5.9% hits; AID 504832, 2011; also: potency is read from the fitted curve at half-maximal effect; % is scaled to controls: 0 for no effect and ±100 for the full control effect
#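 Compounds are pin-transferred into medium, infected erythrocytes (2% hematocrit, 0.1% parasitemia final) are added, and plates sit one parasite generation at 37 C in 5% CO2. Detection reagent is then added and luminescence measured.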
# The depositor's hits bear a star; ? = inconclusive; · = not tested or not shown; ! = not active in a repeat; [ ] = dose if it differs, or a comment. In the library only some 20% were active in any assay of this set; here they are far more common. Unless noted, calls follow the shape of the dose curve; as a rule, active = well fitted inhibition curve with a large enough effect; inconclusive = small, poorly fitted or top-dose-only effect, or another doubt; inactive = no such curve, though single readings can be large or run the other way.
SMILES,Shiga inhibitor,CHX counter,Pf growth 96h,HCMV inh,Pf growth 48h
Clc1ccc2c(c1)C(c1ccccc1Cl)=NCc1nnc(N3CCN(CCOc4ccccc4)CC3)n1-2,-12,-6,9.3µM*,-36,?
O=C(N/N=C/c1ccc(Cl)c([N+](=O)[O-])c1)c1ccc2nc[nH]c2c1,-3,-7,?,-38,3.3µM*
O=C(COc1ccc2ccc(=O)oc2c1)NCc1ccccn1,-11,-2,-3%,12,3%
COc1ccc(C(=O)NCC(c2cccnc2)N2CCN(c3ccc(F)cc3)CC2)cc1 (stereo not given),·,·,·,-12,·
O=C(Nc1ccc(S(=O)(=O)N2CCCCC2c2cccnc2)cc1)c1ccc(Br)cc1 (stereo not given),·,·,·,-98*,·
CN(C)Cc1cccc([N+](=O)[O-])c1O,0,-1,23%,14,2%
Cc1ccc(CSc2nc3ccccc3c(=O)n2C)cc1,-5,1,-13%,-65*,-20%
CCOCCCN(CCC#N)C(=O)C1CCN(S(=O)(=O)c2ccc(-n3cnnn3)cc2)CC1,-4,-2,-12%,-19,?
CC(=O)Nc1ccccc1OCC(=O)c1cc(C)n(Cc2cccs2)c1C,127*,66*,56%,-94*,150%
CCc1ccc(OC(=O)c2ccn(CC)n2)cc1,150*,40*,?,-6,5%
O=C(c1ccc2c3c(cccc13)CC2)C1CCCN(Cc2ccncc2)C1 (stereo not given),-10,-2,?,-69*,0%
Cc1ccc(NC(=O)c2sc3nc[nH]c(=O)c3c2C)c(C)c1,23,27*,?,-9,73%
O=C(N/N=C/c1ccc(Cl)cc1Cl)c1n[nH]c2c1CCCC2,67*,21*,81%,-16,163%
COc1cccc(/C=N/Nc2ccc([N+](=O)[O-])cn2)c1O,91*,40*,?,-98*,?
Cc1onc(-c2ccccc2)c1C(=O)Nc1sc2c(c1C#N)CCC2,3,-2,·,?,-4%
Cc1cccc(NC(=O)c2cc3ccccc3oc2=O)c1,·,41*,-25%,81,219%
COc1ccc(NC(=O)COc2ccccc2Cc2ccccc2)cn1,·,·,?,-9,?
COc1ccc(N2CCN(C(=O)c3cc(NS(=O)(=O)c4ccc(F)cc4)ccn3)CC2)cc1,·,·,·,18,·
COc1ccc(-c2csc(C(C)(O)c3cccc(F)c3)n2)cc1OC (stereo not given),·,·,·,14,·
CCOc1ccc(CN(C)C(=O)c2ccc(S(=O)(=O)N(C)c3ccccc3OC)cc2)cc1,·,·,?,?,13µM*
Cc1noc(C)c1CCC(=O)N1CCCC(CCC(=O)NCc2ccccc2F)C1 (stereo not given),-6,-2,33%,-7,23%
N#C/C(=C\c1ccco1)c1nc2ccccc2s1,110*,70*,0%,134,59%
Cc1cccc(NS(=O)(=O)c2ccc(C(=O)N3CCN(c4ccccc4O)CC3)cc2)c1C,-6,-2,?,-31,?
CN(C)c1ccc(C(=O)N(Cc2ccccc2)Cc2ccccc2)cc1,-7,-4,15µM*,-38,-4%
COc1ccccc1Nc1nc(-c2sc(NC(=O)c3ccc([N+](=O)[O-])cc3)nc2C)cs1,18,5,?,·,?
SMILES,Shiga inhibitor,CHX counter,Pf growth 96h,HCMV inh,Pf growth 48h
O=C(Nc1c(-c2ccccc2)nc2ccccn12)c1ccco1,5,12*,72%,32,39%
Cc1nn(-c2ccc(C(=O)N3CCN(S(=O)(=O)c4ccccc4C(F)(F)F)CC3)cc2)c(C)c1Cl,·,·,?,-23,13µM*
COc1ccc(N(CC(=O)N2CCOCC2)S(C)(=O)=O)cc1Cl,-3,-2,12µM*,-5,-14%
C=C1CCN([C@H](C(=O)NCc2ccc(Cl)c(Cl)c2)C(C)C)S(=O)(=O)c2ccccc21,4,-4,?,-6,?
CCOC(=O)C1=C(C)Nc2sc(C(=O)c3ccc(C)cc3)c(N)c2C1c1ccc(C(=O)OC)cc1 (stereo not given),3,-3,5.2µM*,12,12µM*
O=C(c1ccc(Cl)cc1)c1ccccc1C(=O)N1CCOCC1,-11,-3,38%,63,10%
CSc1nnc(NC(=O)c2ccc(S(=O)(=O)N(C)C)cc2)s1,28*,25*,235%,19,469%
CC(C)/C=C(/C(=O)c1ccc(Cl)cc1Cl)n1cncn1,-14,-6,0%,-10,-18%[0.00184 µM]
CCCS(=O)(=O)NC(=O)C1(C)CCN(C(=O)c2cccnc2Oc2ccccc2)C1 (stereo not given),·,·,·,27,·
O=C(CSc1ccccc1)NCCc1ccc(F)cc1,·,29*,3.3µM*,?,8%
O=C(CSc1cccs1)Nc1ccc(Cl)cc1,50*,54*,44%,9,82%
O=C1NC(=O)C(c2ccccc2[N+](=O)[O-])=C1Nc1ccc(O)c(Cl)c1,10,8,?,?,21%
CC(C)CN(CC(C)C)CC(O)Cn1cc(/C=C/C(=O)c2ccccc2)c2ccccc21 (stereo not given),·,·,·,23,·
Cc1nnnn1CC(=O)Nc1ccccc1[N+](=O)[O-],-1,2,-11%,-9,20%
Cc1oc2ccc(OCc3ccc(Br)cc3)cc2c1C(=O)O,10,9,-4%,-6,3%
COc1cc(CCC(=O)Nc2ccc(C)c(S(=O)(=O)N3CCCCCC3)c2)cc(OC)c1OC,·,·,10µM*,-70*,12µM*
COc1ccccc1CNC(=O)CN(CCc1ccccc1)S(C)(=O)=O,-13,7,?,28,-2%
CC1CCN(C(=O)c2cc(S(=O)(=O)N3CCOCC3)ccc2N2CCCC2)CC1,·,·,6%,-31,?
O=C(Nc1c(-c2ccccc2)nc2ccccn12)c1cccs1,-8,-2,61%,-34,-2%
CCCCC1Cc2[nH][nH]c(=O)c2C(c2ccc(F)cc2)O1 (stereo not given),·,·,·,-3,·
O=[N+]([O-])c1ccc(SCc2ccco2)cc1N1CCOCC1,54*,29*,-11%,-25,?
Cc1c(C(=O)N2CC3(CC(c4cccc(NC(=O)CC(c5ccccc5)c5ccccc5)c4)=NO3)C[C@@H]2C(N)=O)cc([N+](=O)[O-])cc1[N+](=O)[O-] (stereo not given in full),-7,-3,?,4,12µM*
CN(Cc1ccc(F)cc1)Cc1nc(-c2ccccc2)no1,24,-1,10µM*,62,-3%
CCN1CCN(C(c2cccc(OC)c2)c2c(O)cc(C)n(Cc3ccco3)c2=O)CC1 (stereo not given),·,·,·,27,·
CCCCC1CCC(CCCC(C)CCC(=O)O)CC1 (stereo not given),·,·,·,-8,·
Cc1cc(C)c2cc(C#N)c(NCCCN)nc2c1,·,·,·,1,·
COc1ccc(-c2ccc(CNCCCSc3nnnn3C)o2)cc1Cl,·,·,·,-14,·
CCCCOC(=O)c1cccc(NC(=O)CCC(=O)O)c1,8,-2,?,21,4%
COC(=O)c1c(-c2ccccc2)csc1NC(=O)c1ccco1,153*,71*,-6%,50,67%
